Inconclusive results are not listed. The source made the active and inactive calls.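 Rule for the calls: active = NMR saturation transfer binding signal to menin that a known MLL-derived binding peptide displaces; inconclusive = NMR binding signal present but the peptide does not displace it; inactive = no NMR binding signal.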

Sequence of Menin (Homo sapiens) (O00255 whole entry, looked up, the tested form may be a part): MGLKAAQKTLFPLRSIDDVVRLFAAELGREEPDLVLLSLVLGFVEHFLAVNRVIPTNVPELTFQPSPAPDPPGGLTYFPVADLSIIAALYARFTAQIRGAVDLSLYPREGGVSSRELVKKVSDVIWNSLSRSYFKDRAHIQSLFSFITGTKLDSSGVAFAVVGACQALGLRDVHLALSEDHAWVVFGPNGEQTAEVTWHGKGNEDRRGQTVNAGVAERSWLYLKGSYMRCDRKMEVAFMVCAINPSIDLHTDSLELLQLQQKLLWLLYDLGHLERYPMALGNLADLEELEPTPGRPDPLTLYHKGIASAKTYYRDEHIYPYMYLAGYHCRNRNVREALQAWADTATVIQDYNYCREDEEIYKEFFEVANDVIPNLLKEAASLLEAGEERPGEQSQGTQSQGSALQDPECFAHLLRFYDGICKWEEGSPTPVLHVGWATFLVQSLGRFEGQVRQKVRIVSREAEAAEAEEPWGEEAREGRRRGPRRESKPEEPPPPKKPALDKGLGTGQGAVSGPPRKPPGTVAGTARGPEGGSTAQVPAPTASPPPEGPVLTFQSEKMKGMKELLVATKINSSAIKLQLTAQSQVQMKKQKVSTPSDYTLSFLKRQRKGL

This test deals with Menin (Homo sapiens) (UniProt O00255). In words: Confirmation of Inhibitors Targeting the Menin-MLL Interaction in MLL Related Leukemias: Binding Confirmation with NMR Saturation Transfer Difference. The conditions noted are these: recombinant menin. The source says:
qHTS Assay for Inhibitors Targeting the Menin-MLL Interaction in MLL Related Leukemias NIH Chemical Genomics Center [NCGC] NIH Molecular Libraries Probe Centers Network [MLPCN] MLPCN Grant: MH084875-01A1 Assay Submitter (PI): Jolanta Grembecka, Tomasz Cierpicki, University of Virginia Translocations of the MLL (Mixed Lineage Leukemia) gene are frequently found in human leukemias affecting both children and adults. Fusion of MLL to one of more than 60 genes results in generation of oncogenic proteins upregulating Hox genes, which are vital to blood cell development. Patients harboring fusion of the MLL gene suffer from aggressive leukemias and respond poorly to available therapies. All of the oncogenic fusion proteins have a preserved N-terminal fragment of MLL that has been identified to interact with menin. It has been recently discovered that association with menin is critical to the leukemogenic activity of the MLL fusion oncoproteins. Selective targeting of the menin-MLL interaction could provide an attractive therapeutic approach to develop novel drugs for MLL-related leukemias. Small molecules blocking the menin-MLL interaction should reverse the oncogenic potential of MLL fusion proteins. We have developed and optimized a fluorescence polarization-based assay for the identification of Menin-MLL inhibitors. The assay was run employing two different MLL-derived peptides. The present assay uses a 12 amino acid peptide labeled with fluorescein at its N-terminus. This peptide consists of the menin high affinity binding motif from MLL and is potently bound by menin. Another peptide with a mutated sequence, labeled with Texas Red, was used in parallel as a less stringent screen for inhibitors. The present assay uses an orthogonal technique to identify those compounds specifically interacting with the target protein.
NMR samples for the saturation transfer difference (STD) experiments contained 2.5uM menin solution in 50 mM phosphate buffer, 50 mM NaCl, 1mM DTT, pH= 7.5, with 5% of D2O, final volume 150 uL. The compounds were added as stock solutions in DMSO to final 100 uM concentration and 5% DMSO. All NMR experiments were recorded using 600 MHz Bruker Avance III spectrometer at 25C. Samples for the competition STD experiments contained additional MBM1 peptide at final concentration of 25 uM and the measurements were carried out is the same way as described above for STD experiments.
For the compound `CCc1ccc2c(c1)C(NC(C)=O)C(=O)N2CCN1CCOCC1` (stereo unspecified), the outcome is “inactive; false”.

`Cc1sc2ncnc(NC3CCN(Cc4ccccc4)CC3)c2c1C`: the outcome was “active; true”.

In the case of `CN(C)c1ccc(C2CC(=O)C=C(Nc3ccccc3N)C2)cc1` (stereo unspecified), the outcome is “inactive; false”.

In the case of `CCOc1cc(CNCCc2ccc(S(N)(=O)=O)cc2)ccc1OCc1ccccc1`, the outcome is “active; true”.

Turning to `CCCC(c1nnnn1Cc1cccs1)N1CCN(C2CCCC2)CC1` (stereo unspecified), the outcome is “active; true”.

For the compound `O=C(C[N+]12CC[N+](CC(=O)c3ccc(F)cc3)(CC1)CC2)c1ccc(F)cc1`, the outcome is “active; true”.

Turning to `O=C(CS)Nc1ccc2ccccc2c1`, the outcome was “inactive; false”.

As for `CCOc1ccc2c(c1)C(NC(C)=O)C(=O)N2CCN1CCOCC1` (stereo unspecified), the outcome was “inactive; false”.

Take `CCOC(=O)c1cnc2ccc(OCC)cc2c1N1CCN(C)CC1`: the outcome was “active; true”.

`N#Cc1ccc(OCC(O)CN2CCN(C(c3ccccc3)c3ccccc3)CC2)cc1` (stereo unspecified): the outcome is “active; true”.

As to `CC(=O)NC1C(=O)N(CCN2CCOCC2)c2ccc(C)cc21` (stereo unspecified), the outcome was “inactive; false”.

As for `CCN(CC)Cc1cc2[nH]c3c4ccc(Cl)cc4ncc3c2cc1OC`, the outcome is “inactive; false”.

Consider `COc1ccccc1C(=O)Nc1ccnn1C1CCN(CC2CC=CCC2)CC1` (stereo unspecified), for which the outcome was “active; true”.

Consider `CC(=O)NC1C(=O)N(CCN2CCOCC2)c2ccc(Cl)cc21` (stereo unspecified), for which the outcome is “inactive; false”.

In the case of `C[C@H](NC(=O)c1cc2c(cn1)[nH]c1ccccc12)C(=O)O`, the outcome is “inactive; false”.

As for `CCC(c1nnnn1Cc1ccc(F)cc1)N1CCN(C2CCCCC2)CC1` (stereo unspecified), the outcome was “active; true”.

Values taken from PubChem BioAssay AID504585 (National Center for Advancing Translational Sciences (NCATS), 2011).
